From PubChem BioAssay (EPA / NIEHS)
The source made the active and inactive calls. How the source made its calls: active means hit-call score of the fitted dose curve at least 0.9, where 1 is the maximum; inactive means score below 0.9.

Columns and labels:
Conditions in all cases: mRNA level, 48 h; actives raise or lower the signal
[1] = read-out: Forkhead box O3 (FOXO3), FOXO3 (gene 2309); assay: LTEA_HepaRG_FOXO3: Life Technologies and Expression Analysis (LTEA) Assay for Forkhead box O3 (FOXO3) using HepaRG (AID 2283459)
Outline: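 Differentiated human HepaRG cells, 48 h post-plating, exposed in duplicate for 48 h in serum-free induction medium; 8-point half-log series from 100 uM in 0.5% DMSO. FOXO3 mRNA by TaqMan qRT-PCR, normalized to ACTB/GAPDH/POLR2A; bidirectional fit versus DMSO.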

[2] = read-out: ABC Transporter (ABCB1), ABCB1 (gene 5243); assay: LTEA_HepaRG_ABCB1: Life Technologies and Expression Analysis (LTEA) Assay for ABC Transporter (ABCB1) using HepaRG (AID 2283460)
Outline: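 HepaRG cells exposed in duplicate for 48 h in serum-free induction medium to eight half-log concentrations up to 100 uM in 0.5% DMSO. ABCB1 mRNA quantified by qRT-PCR, normalised to ACTB, GAPDH and POLR2A; fitted bidirectionally versus DMSO.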

[3] = read-out: growth arrest and DNA damage 45 (GADD45B), GADD45B (gene 4616); assay: LTEA_HepaRG_GADD45B: Life Technologies and Expression Analysis (LTEA) Assay for growth arrest and DNA damage 45 (GADD45B) using HepaRG (AID 2283461)
Outline: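 qRT-PCR read-out (Fluidigm TaqMan, housekeeping-normalized) of mRNA change in human HepaRG cells after 48 h chemical exposure; 8-point curve, top 100 uM, half-log steps, 0.5% DMSO vehicle; gain or loss fitted relative to DMSO baseline.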

[4] = read-out: ABC Transporter (ABCC3), ABCC3 (gene 8714); assay: LTEA_HepaRG_ABCC3: Life Technologies and Expression Analysis (LTEA) Assay for ABC Transporter (ABCC3) using HepaRG (AID 2283462)
Outline: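 qRT-PCR read-out of ABCC3 transcript, normalized to three housekeeping genes (ACTB, GAPDH, POLR2A), after 48 h chemical exposure of human HepaRG cells. Eight half-log concentrations, highest 100 uM, in 0.5% DMSO; gain or loss fitted relative to DMSO baseline.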

[5] = read-out: ABC Transporter (ABCB11), ABCB11 (gene 8647); assay: LTEA_HepaRG_ABCB11: Life Technologies and Expression Analysis (LTEA) Assay for ABC Transporter (ABCB11) using HepaRG (AID 2283463)
Outline: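 Differentiated human HepaRG cells in serum-free induction medium, dosed in duplicate for 48 h. Eight-point half-log series from 100 uM in 0.5% DMSO; ABCB11 mRNA by qRT-PCR, normalized to ACTB, GAPDH, POLR2A, fitted bidirectionally versus DMSO.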

[6] = read-out: ABC Transporter (ABCC2), ABCC2 (gene 1244); assay: LTEA_HepaRG_ABCC2: Life Technologies and Expression Analysis (LTEA) Assay for ABC Transporter (ABCC2) using HepaRG (AID 2283464)
Outline: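 qRT-PCR (TaqMan, Fluidigm array) read-out of ABCC2 mRNA, normalized to three housekeeping genes. Differentiated HepaRG cells were treated 48 h in serum-free induction medium with 8-point half-log series from 100 uM in 0.5% DMSO; curves fitted bidirectionally relative to DMSO.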

[7] = read-out: ATP-citrate lyase (ACLY), ACLY (gene 47); assay: LTEA_HepaRG_ACLY: Life Technologies and Expression Analysis (LTEA) Assay for ATP-citrate lyase (ACLY) using HepaRG (AID 2283466)
Outline: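 Differentiated HepaRG cells exposed 48 h in serum-free induction medium to eight half-log concentrations up to 100 uM in 0.5% DMSO, duplicates. Transcript measured by Fluidigm TaqMan qRT-PCR, normalized to ACTB, GAPDH, POLR2A; bidirectional fit versus DMSO.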

[8] = read-out: Peroxisomal acyl-coenzyme A oxidase 1 (ACOX1) gene, ACOX1 (gene 51); assay: LTEA_HepaRG_ACOX1: Life Technologies and Expression Analysis (LTEA) Assay for Peroxisomal acyl-coenzyme A oxidase 1 (ACOX1) gene using HepaRG (AID 2283467)
Outline: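 HepaRG cells, plated 48 h then switched to serum-free induction medium, were exposed in duplicate for 48 h to 8-point half-log concentrations up to 100 uM in 0.5% DMSO. ACOX1 mRNA was measured by qRT-PCR, normalized to ACTB/GAPDH/POLR2A, and fitted bidirectionally versus DMSO.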

[9] = read-out: Alkaline Phosphatase, Placental (ALPP) gene, ALPP (gene 250); assay: LTEA_HepaRG_ALPP: Life Technologies and Expression Analysis (LTEA) Assay for Alkaline Phosphatase, Placental (ALPP) gene using HepaRG (AID 2283468)
Outline: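 qRT-PCR readout of ALPP mRNA (Fluidigm TaqMan), normalized to ACTB/GAPDH/POLR2A, after 48 h chemical exposure of HepaRG cells; 8-point half-log series, top 100 uM, 0.5% DMSO vehicle. Bidirectional curve fit versus DMSO baseline.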

[10] = read-out: Bcl-2 (BAD) gene, BAD (gene 572); assay: LTEA_HepaRG_BAD: Life Technologies and Expression Analysis (LTEA) Assay for Bcl-2 (BAD) gene using HepaRG (AID 2283469)
Outline: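 Differentiated HepaRG cells were exposed in duplicate in 0.5% DMSO for 48 h to eight-point half-log concentrations up to 100 uM. BAD mRNA was measured by Fluidigm TaqMan qRT-PCR, normalized to ACTB, GAPDH and POLR2A, and fitted bidirectionally against DMSO.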

[11] = read-out: Bcl-2 (BAX) gene, BAX (gene 581); assay: LTEA_HepaRG_BAX: Life Technologies and Expression Analysis (LTEA) Assay for Bcl-2 (BAX) gene using HepaRG (AID 2283470)
Outline: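 Concentration-response endpoint fitted in both directions relative to 0.5% DMSO vehicle. Human HepaRG cultures receive test chemicals for 48 h at up to 100 uM; BAX mRNA is quantified by qRT-PCR against housekeeping genes.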

[12] = read-out: adenosine kinase (ADK) gene, ADK (gene 132); assay: LTEA_HepaRG_ADK: Life Technologies and Expression Analysis (LTEA) Assay for adenosine kinase (ADK) gene using HepaRG (AID 2283471)
Outline: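 Following 48 h exposure of HepaRG cells in 0.5% DMSO (top concentration 100 uM, duplicate wells), ADK mRNA induction or suppression was measured by qRT-PCR, normalised to ACTB/GAPDH/POLR2A, and fitted bidirectionally relative to vehicle.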

[13] = read-out: Alpha-fetoprotein (AFP) gene, AFP (gene 174); assay: LTEA_HepaRG_AFP: Life Technologies and Expression Analysis (LTEA) Assay for Alpha-fetoprotein (AFP) gene using HepaRG (AID 2283472)
Outline: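 After a 48 h plating period, cells are moved to serum-free induction medium and dosed in duplicate (100 uM maximum, half-log dilutions, 0.5% DMSO) for another 48 h. Total RNA goes to TaqMan qRT-PCR; AFP signal is housekeeping-normalized.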

BCL2L11 (gene 10018) = assay: LTEA_HepaRG_BCL2L11: Life Technologies and Expression Analysis (LTEA) Assay for Bcl-2 (BCL2L11) gene using HepaRG (AID 2283473)
Outline: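 HepaRG, 48 h exposure, 8-pt half-log series from 100 uM in 0.5% DMSO, duplicates; qRT-PCR (Fluidigm TaqMan) for BCL2L11, housekeeping-normalized; bidirectional curve fit relative to DMSO baseline.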

[14] = read-out: Apolipoprotein A-V (APOA5) gene, APOA5 (gene 116519); assay: LTEA_HepaRG_APOA5: Life Technologies and Expression Analysis (LTEA) Assay for Apolipoprotein A-V (APOA5) gene using HepaRG (AID 2283474)
Outline: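 HepaRG, 48 h chemical exposure in serum-free induction medium, 8-pt half-log series (top 100 uM), 0.5% DMSO vehicle, duplicates. Readout: APOA5 mRNA by qRT-PCR, housekeeping-normalized; bidirectional fit vs DMSO baseline.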

[15] = read-out: Apoptosis regulator Bcl-2 (Homo sapiens) (UniProt P10415); assay: LTEA_HepaRG_BCL2: Life Technologies and Expression Analysis (LTEA) Assay for Bcl-2 gene using HepaRG (AID 2283475)
Outline: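 Expression change of BCL2 mRNA in HepaRG after 48 h dosing, quantified by TaqMan qRT-PCR against three endogenous controls. Concentration-response used eight points up to 100 uM, vehicle 0.5% DMSO.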

[16] = read-out: Bcl-2 (BID) gene, BID (gene 637); assay: LTEA_HepaRG_BID: Life Technologies and Expression Analysis (LTEA) Assay for Bcl-2 (BID) gene using HepaRG (AID 2283476)
Outline: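 Gain or loss of BID expression is fitted relative to 0.5% DMSO vehicle. Human HepaRG liver cells received a 48 h chemical exposure over an eight-point concentration range.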

[17] = read-out: Cytochrome P450 (CYP24A1), CYP24A1 (gene 1591); assay: LTEA_HepaRG_CYP24A1: Life Technologies and Expression Analysis (LTEA) Assay for Cytochrome P450 (CYP24A1) using HepaRG (AID 2283478)
Outline: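 qRT-PCR read-out: CYP24A1 transcript levels normalized to three housekeeping genes, bidirectional curve fits against 0.5% DMSO baseline. Human HepaRG cells treated 48 h with chemicals at eight concentrations from 100 uM in half-log steps.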

Caspase-3 (Homo sapiens) = Caspase-3 (Homo sapiens) (UniProt P42574); assay: LTEA_HepaRG_CASP3: Life Technologies and Expression Analysis (LTEA) Assay for cysteine-aspartic acid protease (CASP3) using HepaRG (AID 2283477)
Chain of Caspase-3 (Homo sapiens) (P42574 whole entry, looked up): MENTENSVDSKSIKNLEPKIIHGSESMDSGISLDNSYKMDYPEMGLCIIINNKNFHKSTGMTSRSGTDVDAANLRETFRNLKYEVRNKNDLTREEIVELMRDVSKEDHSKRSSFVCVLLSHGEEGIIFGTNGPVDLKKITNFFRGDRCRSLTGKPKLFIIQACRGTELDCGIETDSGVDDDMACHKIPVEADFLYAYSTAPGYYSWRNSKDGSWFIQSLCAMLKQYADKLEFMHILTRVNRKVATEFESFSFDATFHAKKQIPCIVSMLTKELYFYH
Outline: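 HepaRG, 48 h exposure, 8 conc. (top 100 uM, half-log steps, duplicate), 0.5% DMSO vehicle; qRT-PCR of CASP3 transcript, housekeeping-normalised (ACTB/GAPDH/POLR2A); bidirectional curve fit vs DMSO baseline.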

Measured: AC50

Chain of Apoptosis regulator Bcl-2 (Homo sapiens) (P10415 whole entry, looked up): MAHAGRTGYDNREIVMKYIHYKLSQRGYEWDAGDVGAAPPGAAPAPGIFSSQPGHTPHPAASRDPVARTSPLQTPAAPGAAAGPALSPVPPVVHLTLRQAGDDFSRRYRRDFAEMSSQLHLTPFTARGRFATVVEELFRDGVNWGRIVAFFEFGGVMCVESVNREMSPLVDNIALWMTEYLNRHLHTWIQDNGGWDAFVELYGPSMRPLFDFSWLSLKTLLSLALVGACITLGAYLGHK

CCOCCO
inactive: [1] | [2] | [3] | [4] | [5] | [6] | [7] | [8] | [9] | [10] | [11] | [12] | [13] | BCL2L11 (gene 10018) | [14] | [15] | [16] | [17]

CN(C)c1ccc(N=NS(=O)(=O)O)cc1
active: [1] 16.4 µM | [3] 31 µM | [5] 21 µM | [8] 12.9 µM | [14] 12.8 µM
inactive: [2] | [4] | [6] | [7] | [9] | [10] | [11] | [12] | [13] | BCL2L11 (gene 10018) | [15] | [16] | [17]

On1ccccc1=S
inactive: [1] | [2] | [3] | [4] | [5] | [6] | [7] | [8] | [9] | [10] | [11] | [12] | [13] | BCL2L11 (gene 10018) | [14] | [15] | [16] | [17]

CC(=O)OC[C@H]1O[C@@](COC(C)=O)(O[C@H]2O[C@H](COC(C)=O)[C@@H](OC(C)=O)[C@H](OC(C)=O)[C@H]2OC(C)=O)[C@@H](OC(C)=O)[C@@H]1OC(C)=O
inactive: [1] | [2] | [3] | [4] | [5] | [6] | [7] | [8] | [9] | [10] | [11] | [12] | [13] | BCL2L11 (gene 10018) | [14] | [15] | [16] | Caspase-3 (Homo sapiens) | [17]

CNCc1ccc(NC(=O)c2c[nH]c3c2C(=O)CCC3)cc1
inactive: [1] | [2] | [3] | [4] | [5] | [6] | [7] | [8] | [9] | [10] | [11] | [12] | [13] | BCL2L11 (gene 10018) | [14] | [15] | [16] | Caspase-3 (Homo sapiens) | [17]
